Drawing on PubChem BioAssay (NCI), this text covers growth inhibition for 10 compounds.

Assay [1] in a line: NCI Yeast Anticancer Drug Screen. Data for the rad50 strain (AID 155).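 Also: 0% = growth of vehicle-only cultures of the same strain.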 The note with it: S. cerevisiae rad50 strain growth inhibition, active compounds read high. In outline:
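Cells are treated with compound, grown, and their growth is then scored against vehicle-only cultures of the same repair-deficient yeast strain.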

Assay [2] is described as follows: NCI Yeast Anticancer Drug Screen. Data for the mec2-1 strain (AID 157). The note with it: S. cerevisiae mec2-1 strain, active compounds read high. The gist of the method: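 Vehicle-treated cultures served as reference for growth inhibition of compound-exposed mec2-1 yeast.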
Assay [3] in a line: NCI Yeast Anticancer Drug Screen. Data for the sgs1 mgt1 strain (AID 161).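 Also: 0% = growth of cultures given vehicle only.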 To be noted: S. cerevisiae sgs1 mgt1 strain, active compounds read high. In outline:
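Mutant yeast exposed to compound; growth scored against vehicle-only wells.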

Assay [4] is described as follows: NCI Yeast Anticancer Drug Screen. Data for the cln2 rad14 strain (AID 165).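 Also: 0% = growth equal to vehicle treated cultures.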 The note with it: S. cerevisiae cln2 rad14 strain, active compounds read high. The gist of the method:
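Each compound was tested on cln2 rad14 yeast. Inhibition of growth was calculated against vehicle-exposed controls.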

Assay [5] in a line: NCI Yeast Anticancer Drug Screen. Data for the bub3 strain (AID 167). The note with it: S. cerevisiae bub3 mutant strain, active compounds read high. The gist of the method: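 Part of a panel of yeast mutants defective in DNA damage repair or cell cycle regulation. Each strain is grown with compound, and inhibition is calculated relative to solvent-treated cultures.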
A short description of assay [6]: NCI Yeast Anticancer Drug Screen. Data for the mlh1 rad18 strain (AID 175). The note with it: S. cerevisiae mlh1 rad18 strain growth inhibition, active compounds read high. In outline:
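Vehicle-treated cultures served as the reference for growth inhibition in a yeast strain carrying DNA damage repair alterations exposed to each compound.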

Where [7] appears, read: at 5.0 µM (retest, dose inferred, filed as 0.5).
The mark [8] stands for this setting: at 50.0 µM (retest, dose inferred, filed as 5.0).

Compounds without any hit were thinned out: in the full panel of roughly 79,000, 15% have a hit. A number with no mark means an inactive call. Active and inactive are the calls of the source. Rule as the data show it: active = growth inhibition above about 70%; inactive = the rest.

Turning to `CCN(CC)C(=O)C(C)OC(C)=O` (stereo not given), the growth inhibition was -1% in assay [1] (setting [7]); 0% in assay [1] (setting [8]); -21.4% in assay [1] (at 50.0 µM); 2% in assay [2] (setting [7]); 1% in assay [2] (setting [8]); 17.6% in assay [2] (at 50.0 µM). The growth inhibition in assay [3] (setting [7]) was 2%; in assay [3] (setting [8]), -1%; in assay [3] (at 50.0 µM), -11.8%; in assay [4] (setting [7]) it was -2%; in assay [4] (setting [8]), -3%; in assay [4] (at 50.0 µM) it was -16%. Also, the growth inhibition in assay [5] (setting [7]) was 2%; in assay [5] (setting [8]), -5%; in assay [5] (at 50.0 µM) it was 8.7%; in assay [6] (setting [7]), 1%; in assay [6] (setting [8]) it was 3%; in assay [6] (at 50.0 µM) it was 27.1%.

In the case of `Cc1ccc[n+](CC(=O)C2CCC3CC4CCCCC4CC3C2)c1` (stereo not given), the growth inhibition is -2% in assay [1] (setting [7]); 38% in assay [1] (setting [8]); 22.4% in assay [1] (at 50.0 µM); -1% in assay [2] (setting [7]); 34% in assay [2] (setting [8]); 17.7% in assay [2] (at 50.0 µM). For the same compound, the growth inhibition in assay [3] (setting [7]) was -27%; in assay [3] (setting [8]), 19%; in assay [3] (at 50.0 µM), 37.4%; in assay [4] (setting [7]) it was 0%; in assay [4] (setting [8]) it was 31%; in assay [4] (at 50.0 µM), -3.75%. For the same compound, the growth inhibition in assay [5] (setting [7]) is 1%; in assay [5] (setting [8]), 29%; in assay [5] (at 50.0 µM) it was 18.8%; in assay [6] (setting [7]), -2%; in assay [6] (setting [8]), 43%; in assay [6] (at 50.0 µM) it was 59%.

For the compound `CN1CCN(CCSC2Cc3cc(Cl)ccc3Sc3ccccc32)CC1` (stereo not given), the growth inhibition is 29% in assay [1] (setting [7]); 29% in assay [1] (setting [8]); 93% (active) in assay [1] (at 50.0 µM); 5% in assay [2] (setting [7]); 5% in assay [2] (setting [8]); 91.8% (active) in assay [2] (at 50.0 µM). The growth inhibition was 19% in assay [3] (setting [7]); 19% in assay [3] (setting [8]); 92% (active) in assay [3] (at 50.0 µM); 1% in assay [4] (setting [7]); 1% in assay [4] (setting [8]); 91.6% (active) in assay [4] (at 50.0 µM). For the same compound, the growth inhibition is 16% in assay [5] (setting [7]); 16% in assay [5] (setting [8]); 93.8% (active) in assay [5] (at 50.0 µM); 29% in assay [6] (setting [7]); 29% in assay [6] (setting [8]); 92.5% (active) in assay [6] (at 50.0 µM).

`O=C(C=P(c1ccccc1)(c1ccccc1)c1ccccc1)c1ccc(Cl)cc1`: the growth inhibition in assay [1] (setting [7]) is 5%; in assay [1] (setting [8]) it was 98% (active); in assay [1] (at 50.0 µM), 98.8% (active); in assay [2] (setting [7]) it was 12%; in assay [2] (setting [8]) it was 99% (active); in assay [2] (at 50.0 µM), 99.2% (active). For the same compound, the growth inhibition in assay [3] (setting [7]) is 19%; in assay [3] (setting [8]), 99% (active); in assay [3] (at 50.0 µM) it was 99% (active); in assay [4] (setting [7]) it was -10%; in assay [4] (setting [8]), 98% (active); in assay [4] (at 50.0 µM), 98.7% (active). Besides, the growth inhibition is 16% in assay [5] (setting [7]); 99% (active) in assay [5] (setting [8]); 98.5% (active) in assay [5] (at 50.0 µM); -16% in assay [6] (setting [7]); 99% (active) in assay [6] (setting [8]); 99% (active) in assay [6] (at 50.0 µM).

For `Cc1cc(NS(=O)(=O)c2ccc(N)cc2)no1.[Ag]`, the growth inhibition was 99% (active) in assay [1] (setting [7]); 99% (active) in assay [1] (setting [8]); 99.4% (active) in assay [1] (at 50.0 µM); 100% (active) in assay [2] (setting [7]); 99% (active) in assay [2] (setting [8]); 99.7% (active) in assay [2] (at 50.0 µM). Also, the growth inhibition in assay [3] (setting [7]) is 99% (active); in assay [3] (setting [8]) it was 100% (active); in assay [3] (at 50.0 µM), 99.7% (active); in assay [4] (setting [7]) it was 99% (active); in assay [4] (setting [8]) it was 99% (active); in assay [4] (at 50.0 µM), 99.5% (active). In addition, the growth inhibition in assay [5] (setting [7]) was 99% (active); in assay [5] (setting [8]), 99% (active); in assay [5] (at 50.0 µM), 99.7% (active); in assay [6] (setting [7]) it was 99% (active); in assay [6] (setting [8]), 99% (active); in assay [6] (at 50.0 µM), 99.5% (active).

As for `O=C(c1ccccc1)C1(C(=O)c2ccccc2)/C(=N\O)C2CCC1C2` (stereo not given), the growth inhibition in assay [1] (setting [7]) was 7%; in assay [1] (setting [8]) it was 93% (active); in assay [1] (at 50.0 µM), 6.05%; in assay [2] (setting [7]) it was 1%; in assay [2] (setting [8]) it was 96% (active); in assay [2] (at 50.0 µM), 12.7%. Also, the growth inhibition in assay [3] (setting [7]) is -2%; in assay [3] (setting [8]) it was 95% (active); in assay [3] (at 50.0 µM) it was 9.75%; in assay [4] (setting [7]), -2%; in assay [4] (setting [8]), 94% (active); in assay [4] (at 50.0 µM), 1.9%. For the same compound, the growth inhibition in assay [5] (setting [7]) was 0%; in assay [5] (setting [8]), 95% (active); in assay [5] (at 50.0 µM) it was 53.1%; in assay [6] (setting [7]) it was 12%; in assay [6] (setting [8]), 93% (active); in assay [6] (at 50.0 µM), 13.7%.

Consider `Clc1ccc(/C=N\Nc2ccccc2)c(Cl)c1`, for which the growth inhibition in assay [1] (setting [7]) was 4%; in assay [1] (setting [8]), 99% (active); in assay [1] (at 50.0 µM) it was 76.8% (active); in assay [2] (setting [7]) it was 1%; in assay [2] (setting [8]) it was 99% (active); in assay [2] (at 50.0 µM), 44.9%. Further, the growth inhibition in assay [3] (setting [7]) is -1%; in assay [3] (setting [8]), 98% (active); in assay [3] (at 50.0 µM) it was 30.1%; in assay [4] (setting [7]), 2%; in assay [4] (setting [8]), 86% (active); in assay [4] (at 50.0 µM), -6.9%. The growth inhibition is -2% in assay [5] (setting [7]); 99% (active) in assay [5] (setting [8]); 31.7% in assay [5] (at 50.0 µM); 1% in assay [6] (setting [7]); 99% (active) in assay [6] (setting [8]); 66.4% in assay [6] (at 50.0 µM).

Take `CSC1=NSC(c2ccccc2)=C(c2ccccc2)S1`: the growth inhibition in assay [1] (setting [7]) is 7%; in assay [1] (setting [8]), 9%; in assay [1] (at 50.0 µM) it was 7.95%; in assay [2] (setting [7]) it was -15%; in assay [2] (setting [8]) it was 10%; in assay [2] (at 50.0 µM), -1.45%. Further, the growth inhibition in assay [3] (setting [7]) was -11%; in assay [3] (setting [8]), 0%; in assay [3] (at 50.0 µM) it was 27.8%; in assay [4] (setting [7]), 33%; in assay [4] (setting [8]), 88% (active); in assay [4] (at 50.0 µM), 62.5%. Further, the growth inhibition in assay [5] (setting [7]) was 9%; in assay [5] (setting [8]), 43%; in assay [5] (at 50.0 µM), 43.1%; in assay [6] (setting [7]) it was 5%; in assay [6] (setting [8]) it was 16%; in assay [6] (at 50.0 µM), 10.2%.

With `CC12CCC(=O)C=C1C=CC1C2CCC2(C)C1CCC21CCC(=O)O1` (stereo not given), the growth inhibition was 11% in assay [1] (setting [7]); 99% (active) in assay [1] (setting [8]); 74.6% (active) in assay [1] (at 50.0 µM); 5% in assay [2] (setting [7]); 99% (active) in assay [2] (setting [8]); 80.2% (active) in assay [2] (at 50.0 µM). Besides, the growth inhibition was 7% in assay [3] (setting [7]); 99% (active) in assay [3] (setting [8]); 84% (active) in assay [3] (at 50.0 µM); 2% in assay [4] (setting [7]); 99% (active) in assay [4] (setting [8]); 24.1% in assay [4] (at 50.0 µM). In addition, the growth inhibition was -1% in assay [5] (setting [7]); 99% (active) in assay [5] (setting [8]); 66.7% in assay [5] (at 50.0 µM); 7% in assay [6] (setting [7]); 99% (active) in assay [6] (setting [8]); 72.8% (active) in assay [6] (at 50.0 µM).

Take `C=CCc1cc(Cl)ccc1O`: the growth inhibition in assay [1] (setting [7]) was 1%; in assay [1] (setting [8]), 51%; in assay [1] (at 50.0 µM) it was 37.6%; in assay [2] (setting [7]) it was -2%; in assay [2] (setting [8]), 27%; in assay [2] (at 50.0 µM), 79% (active). In addition, the growth inhibition is 1% in assay [3] (setting [7]); 40% in assay [3] (setting [8]); 83.5% (active) in assay [3] (at 50.0 µM); 1% in assay [4] (setting [7]); 14% in assay [4] (setting [8]); 61.2% in assay [4] (at 50.0 µM). Besides, the growth inhibition in assay [5] (setting [7]) is 0%; in assay [5] (setting [8]), 19%; in assay [5] (at 50.0 µM), 38.7%; in assay [6] (setting [7]), 1%; in assay [6] (setting [8]), 51%; in assay [6] (at 50.0 µM), 36.4%.
